Results on 30 sequences are retold here after the OligoGym collection.
Further: reference of the scale not given here.

In the first assay the target is ELF2. Nature of the assay: pooled miR-30 sensor sort-seq; sequence = guide strand. The settings on record: shRNA.
TAGTAGTATCTCAAAGCTCGTC displayed a sensor-assay potency score (higher = more potent) of -0.0908.
In the case of TTGTCTGCAGTTGACACTGTGC, the sensor-assay potency score (higher = more potent) is -0.232.
For TAGATCTAAAAGAAACTCCCAC, the sensor-assay potency score (higher = more potent) amounted to 0.171.
Consider TTTGTCTGCAGTTGACACTGTG, for which the sensor-assay potency score (higher = more potent) stood at 0.266.
As to TTGTCTTATCTGTACAGTGTGC, the sensor-assay potency score (higher = more potent) is -0.612.
TATGACTGCACTGATAACTCGA: the sensor-assay potency score (higher = more potent) was 0.372.
Consider TATCCTTGAACTGATATACAAG, for which the sensor-assay potency score (higher = more potent) is -1.19.
Take TGTCATTACAACAGGTACCTGC: the sensor-assay potency score (higher = more potent) is 0.12.
As to TATGTTTTTCGGCATATCCTTG, the sensor-assay potency score (higher = more potent) is -0.943.
In turn, TTCACTTTTGTCATCATCTATG registered a sensor-assay potency score (higher = more potent) of -0.773.

In the next assay the target is EMD. The assay is described as above. The following applies: shRNA.
TTCTTCTCGTAAAGCCTACGAG showed a sensor-assay potency score (higher = more potent) of -0.852.
Same read-out and setting: with TAAAGCGTCCTCTTTCTTGGGA the figure was 0.267; with TATCCTTGCACTCCTCTTCAGA, -0.66; with AAGAAGACAAAAGATCGTCATC, -1.25.
Take TGGTGAAGTAGCTCTCTTCATA: the sensor-assay potency score (higher = more potent) was -1.46.
In the case of TCGAAGATCTTCTTCTCGTAAA, the sensor-assay potency score (higher = more potent) was -1.01.
The sequence TAGTGCGTGATGCTCTGGTAGG had a sensor-assay potency score (higher = more potent) of -0.899.
TCTGGTAGAGTAAAGCGTCCTC yielded a sensor-assay potency score (higher = more potent) of 0.201.
As for AAGATCGTCATCATGCACCTGG, the sensor-assay potency score (higher = more potent) came to 0.638.
In the case of TAGTCGTCATTGTAGCCCTTGC, the sensor-assay potency score (higher = more potent) is -0.858.
AATGAAGTCACTGACTGGCGGA returned a sensor-assay potency score (higher = more potent) of -0.824.
Sequence TAGTAGTCGTCATTGTAGCCCT gave a sensor-assay potency score (higher = more potent) of -0.272.
TAGGATAATAGGACAGGTCCAG came in with a sensor-assay potency score (higher = more potent) of -0.423.
TACATATCTGCATCCCCTCTAG came in with a sensor-assay potency score (higher = more potent) of -0.434.
Still for that read-out and setting: in the case of TACTCGAAGATCTTCTTCTCGT it was -0.0297; in that of TTCCCTATCCTTGCACTCCTCT, -0.239.
Still for that read-out and setting: in the case of TAGCTCTCTTCATAGTAGTCGT it was -0.538.
Sequence TGCTCTGGTAGAGTAAAGCGTC had a sensor-assay potency score (higher = more potent) of -0.878.
Still for that read-out and setting: in the case of ATCGTCATCATGCACCTGGTGA it was -0.488; in that of TACGAGTTGATCCTACTACAGG, -1.33.
